Experimental data taken from PubChem BioAssay AID1159580 (chemical genetic matrix, 2015).
In all, about 5,500 compounds went through this assay and about 2,000 (36%) were called active. Inconclusive results (about 18%) are left out. Cut-off read from the data, not from the text of the source: active = normalized growth mostly below about 0.91 (no sharp cut-off); inconclusive = no clear call, values can overlap the other calls; inactive = mostly above about 0.92. This is one part of the list.

Assay: chemical genetic growth profiling, strain panel (AID 1159580);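 note: tested at 20 µM; growth read once vehicle control cultures reached saturation at 30 °C; 1 = growth at the plate median or of vehicle wells; lower values mean less growth of the strain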
Details: S. cerevisiae deletion strains, growth OD

Measured: normalized growth

O=C(Nc1ccc(Cl)cc1Cl)c1cnccc1C(F)(F)F
inactive: locus YAR019C, strain CDC15, hits give low values 0.978 | locus YBL105C, strain PKC1, hits give low values 0.976 | locus YBR135W, strain CKS1, hits give low values 0.981 | locus YBR136W, strain MEC1, hits give low values 0.971 | locus YBR160W, strain CDC28, hits give low values 0.974 | locus YDL017W, strain CDC7, hits give low values 0.984 | locus YDL028C, strain MPS1, hits give low values 0.976 | locus YDL101C, strain DUN1, hits give low values 0.964 | locus YDL108W, strain KIN28, hits give low values 0.97 | locus YDL132W, strain cdc53, hits give low values 0.972 | locus YDL214C, strain PRR2, hits give low values 0.987 | locus YDR052C, strain DBF4, hits give low values 0.977 | locus YDR054C, strain cdc34, hits give low values 0.977 | locus YDR226W, strain ADK1, hits give low values 0.976 | locus YDR477W, strain SNF1, hits give low values 0.981 | locus YER123W, strain YCK3, hits give low values 0.958 | locus YER133W, strain GLC7, hits give low values 0.976 | locus YFL009W, strain cdc4, hits give low values 0.971 | locus YFL029C, strain CAK1, hits give low values 0.975 | locus YFR003C, strain YPI1, hits give low values 0.977 | locus YFR019W, strain FAB1, hits give low values 0.98 | locus YFR028C, strain CDC14, hits give low values 0.97 | locus YGR040W, strain KSS1, hits give low values 0.977 | locus YGR052W, strain FMP48, hits give low values 1.13 | locus YGR092W, strain DBF2, hits give low values 0.998 | locus YHR030C, strain SLT2, hits give low values 1.15 | locus YHR079C, strain IRE1, hits give low values 1.09 | locus YHR082C, strain KSP1, hits give low values 1.11 | locus YHR205W, strain SCH9, hits give low values 0.974 | locus YIL147C, strain SLN1, hits give low values 0.971 | locus YJL095W, strain BCK1, hits give low values 1.14 | locus YJL128C, strain PBS2, hits give low values 0.935 | locus YJL157C, strain FAR1, hits give low values 0.973 | locus YJR016C, strain ILV3, hits give low values 0.976 | locus YJR066W, strain TOR1 (second series), hits give low values 1 | locus YJR066W, strain TOR1, hits give low values 1.12 | locus YKL048C, strain ELM1, hits give low values 0.974 | locus YKL067W, strain YNK1, hits give low values 0.981 | locus YKL101W, strain HSL1, hits give low values 0.986 | locus YKL193C, strain SDS22, hits give low values 0.967 | locus YKL203C, strain TOR2, hits give low values 1.05 | locus YLR113W, strain HOG1, hits give low values 1.05 | locus YLR133W, strain CKI1, hits give low values 0.988 | locus YLR403W, strain SFP1, hits give low values 0.967 | locus YML070W, strain DAK1, hits give low values 0.98 | locus YMR001C, strain CDC5, hits give low values 0.972 | locus YMR205C, strain PFK2 (second series), hits give low values 0.993 | locus YMR277W, strain FCP1, hits give low values 0.962 | locus YNL006W, strain LST8, hits give low values 0.973 | locus YNL020C, strain ARK1, hits give low values 0.989 | locus YNL161W, strain CBK1, hits give low values 0.974 | locus YNL183C, strain NPR1, hits give low values 1.1 | locus YNL207W, strain RIO2, hits give low values 0.976 | locus YNL222W, strain SSU72, hits give low values 0.976 | locus YNL307C, strain MCK1 (second series), hits give low values 0.988 | locus YOL078W, strain AVO1, hits give low values 0.975 | locus YOL136C, strain PFK27, hits give low values 0.982 | locus YOR061W, strain CKA2, hits give low values 0.99 | locus YOR119C, strain RIO1, hits give low values 1.01 | locus YOR231W, strain MKK1, hits give low values 1.1 | locus YOR329C, strain SCD5, hits give low values 0.975 | locus YPL031C, strain PHO85, hits give low values 0.977 | locus YPL153C, strain RAD53, hits give low values 0.99 | locus YPL204W, strain HRR25, hits give low values 0.976 | locus YPL209C, strain IPL1, hits give low values 0.967 | locus YPL256C, strain CLN2, hits give low values 1.07 | locus YPR025C, strain CCL1, hits give low values 0.976 | locus YPR106W, strain ISR1, hits give low values 0.972 | locus YPR111W, strain DBF20, hits give low values 0.974 | strain NNK1, hits give low values 0.971 | strain TSCII, hits give low values 0.972
